According to PubChem BioAssay AID1159580 (chemical genetic matrix, 2015):
Where “and” joins values, the source holds several entries; their conditions need not be identical. Identical values can stand only once. The campaign covered roughly 5,500 compounds. About 2,000 (36%) were called active. Roughly 18% stayed inconclusive and do not appear here. Rule as the data show it: active = normalized growth mostly below about 0.91 (no sharp cut-off); inconclusive = no clear call, values can overlap the other calls; inactive = mostly above about 0.92. The list shows a part of the results.

Assay: chemical genetic growth profiling, strain panel (AID 1159580);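 also: tested at 20 µM; growth read once vehicle control cultures reached saturation at 30 °C; 1 = growth at the plate median or of vehicle wells; lower values mean less growth of the strain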
Conditions: S. cerevisiae deletion strains, growth OD
[1] = locus YHR030C, strain SLT2, hits give low values
[2] = locus YHR079C, strain IRE1, hits give low values
[3] = locus YJL095W, strain BCK1, hits give low values
[4] = locus YJR066W, strain TOR1, hits give low values
[5] = locus YLR113W, strain HOG1, hits give low values
[6] = locus YNL183C, strain NPR1, hits give low values
[7] = locus YOR231W, strain MKK1, hits give low values
[8] = locus YPL256C, strain CLN2, hits give low values

Measured: normalized growth

C=C(C)[C@@H]1CC[C@]2(C)CC[C@]3(C)[C@@H](CCC4[C@@]5(C)CC[C@H](O)C(C)(C)C5CC[C@]43C)C12 (some centres not stated)
inactive: [1] 1 | [2] 0.978 | [3] 0.993 | [4] 0.944 | [5] 0.992 | [6] 0.923 | [7] 0.99 | [8] 0.994

C=C(C)[C@@H]1CC[C@]2(CO)CC[C@]3(C)[C@H](CCC4[C@@]5(C)CC[C@H](O)C(C)(C)C5CC[C@]43C)C12 (some centres not stated)
inactive: locus YAL021C, strain ccr4, hits give low values 1.02 | locus YAL026C, strain drs2, hits give low values 1.01 | locus YAL030W, strain snc1, hits give low values 1.01 | locus YBL061C, strain skt5, hits give low values 1.02 | locus YBR009C, strain hhf1, hits give low values 1.01 | locus YBR021W, strain FUR4, hits give low values 0.984 | locus YBR023C, strain chs3, hits give low values 1.01 | locus YBR171W, strain sec66, hits give low values 1.02 | locus YBR229C, strain ROT2, hits give low values 0.995 | locus YBR231C, strain swc5, hits give low values 1.01 | locus YBR279W, strain paf1, hits give low values 1.01 | locus YCL011C, strain gbp2, hits give low values 1.01 | locus YCL016C, strain dcc1, hits give low values 1.01 | locus YCL029C, strain bik1, hits give low values 0.979 | locus YCL061C, strain MRC1, hits give low values 1.01 | locus YCL069W, strain vba3, hits give low values 1.01 | locus YCR088W, strain abp1, hits give low values 1.01 | locus YDL005C, strain med2, hits give low values 1 | locus YDL035C, strain GPR1, hits give low values 1.02 | locus YDL040C, strain nat1, hits give low values 1.01 | locus YDL074C, strain BRE1, hits give low values 1.01 | locus YDL101C, strain DUN1, hits give low values 0.991 | locus YDL185W, strain tfp1, hits give low values 0.977 | locus YDL192W, strain arf1, hits give low values 0.997 | locus YDR001C, strain nth1, hits give low values 1 | locus YDR069C, strain doa4, hits give low values 1 | locus YDR101C, strain arx1, hits give low values 0.977 | locus YDR137W, strain rgp1, hits give low values 1.01 | locus YDR159W, strain sac3, hits give low values 1.01 | locus YDR162C, strain NBP2, hits give low values 1.02 | locus YDR195W, strain ref2 0.972 | locus YDR297W, strain sur2, hits give low values 1.01 | locus YDR318W, strain mcm21, hits give low values 1.02 | locus YDR334W, strain swr1, hits give low values 0.996 | locus YDR335W, strain msn5, hits give low values 1 | locus YDR388W, hits give low values 1.01 | locus YDR392W, strain spt3, hits give low values 0.925 | locus YDR502C, strain sam2, hits give low values 0.997 | locus YEL003W, strain gim4, hits give low values 1 | locus YEL037C, strain rad23, hits give low values 0.977 | locus YEL061C, strain CIN8 (second series), hits give low values 1 | locus YEL061C, strain CIN8, hits give low values 1.02 | locus YER015W, strain faa2, hits give low values 0.996 | locus YER016W, strain bim1, hits give low values 1.01 | locus YER110C, hits give low values 0.99 | locus YER111C, strain swi4, hits give low values 1.01 | locus YER155C, strain BEM2 (second series), hits give low values 0.984 | locus YER155C, strain BEM2, hits give low values 0.992 | locus YER167W, strain BCK2, hits give low values 1 | locus YFR010W, strain ubp6, hits give low values 0.999 | locus YGL078C, strain dbp3, hits give low values 0.989 | locus YGL086W, strain mad1, hits give low values 0.973 | locus YGL167C, strain pmr1, hits give low values 1.01 | locus YGL173C, strain kem1, hits give low values 1.01 | locus YGL227W, strain vid30, hits give low values 1.02 | locus YGL240W, strain doc1, hits give low values 1.01 | locus YGL248W, strain PDE1, hits give low values 1 | locus YGL253W, strain hxk2, hits give low values 1.04 | locus YGR135W, strain pre9, hits give low values 1.01 | locus YGR252W, strain gcn5, hits give low values 1.05 | locus YHR013C, strain ard1, hits give low values 1.03 | locus YHR027C, strain rpn1, hits give low values 1 | [1] 0.995 and 0.997 | locus YHR079C, strain IRE1 (second series), hits give low values 0.992 | [2] 0.998 | locus YHR094C, strain hxt1, hits give low values 1 | locus YHR129C, strain ARP1, hits give low values 0.949 | locus YHR142W, strain chs7, hits give low values 1.06 | locus YHR200W, strain rpn10, hits give low values 0.998 | locus YIL066C, strain RNR3, hits give low values 0.993 | locus YIL073C, strain SPO22, hits give low values 1.01 | locus YIL125W, strain kgd1, hits give low values 0.986 | locus YIR030C, strain dcg1, hits give low values 0.989 | locus YJL092W, strain hpr5, hits give low values 1.01 | locus YJL095W, strain BCK1 (second series), hits give low values 1.01 | [3] 1.02 and 0.982 | locus YJL115W, strain asf1, hits give low values 1.01 | locus YJL129C, strain trk1, hits give low values 1.03 | locus YJL134W, strain LCB3, hits give low values 0.992 | locus YJL154C, strain vps35, hits give low values 0.998 | locus YJL164C, strain tpk1, hits give low values 1.01 | locus YJL166W, strain qcr8, hits give low values 1.01 | locus YJL168C, strain set2, hits give low values 0.994 | locus YJL187C, strain SWE1 (second series), hits give low values 0.996 | locus YJL187C, strain SWE1, hits give low values 1.01 | locus YJR043C, strain POL32, hits give low values 0.996 | [4] 0.932 | locus YJR075W, strain HOC1, hits give low values 1.01 | locus YKL009W, strain mrt4, hits give low values 0.963 | locus YKL160W, strain elf1, hits give low values 1.03 | locus YKL190W, strain CNB1, hits give low values 1.03 | locus YKR001C, strain vps1, hits give low values 0.976 | locus YKR026C, strain gcn3, hits give low values 1.01 | locus YKR091W, strain srl3, hits give low values 1 | locus YLL001W, strain dnm1, hits give low values 1.03 | locus YLL026W, hits give low values 1 | locus YLL041C, strain sdh2, hits give low values 1 | locus YLR027C, strain aat2, hits give low values 1 | locus YLR039C, strain RIC1, hits give low values 1.02 | locus YLR058C, strain SHM2, hits give low values 1.01 | locus YLR102C, strain apc9, hits give low values 0.991 | [5] 0.999 | locus YLR221C, strain rsa3, hits give low values 1.03 | locus YLR258W, strain gsy2, hits give low values 0.996 | locus YLR262C, strain YPT6 (second series), hits give low values 1 | locus YLR262C, strain YPT6, hits give low values 1.08 | locus YLR268W, strain sec22, hits give low values 0.964 | locus YLR320W, strain mms22, hits give low values 1.04 | locus YLR330W, strain CHS5, hits give low values 1 | locus YLR342W, strain FKS1 (second series), hits give low values 0.998 | locus YLR342W, strain FKS1, hits give low values 0.986 | locus YLR357W, strain rsc2, hits give low values 1.01 | locus YLR370C, strain arc18, hits give low values 1.02 | locus YLR371W, strain rom2, hits give low values 0.985 | locus YLR384C, strain iki3, hits give low values 1.01 | locus YLR418C, strain cdc73, hits give low values 1.01 | locus YML016C, strain PPZ1, hits give low values 0.985 | locus YML032C, strain rad52, hits give low values 1.02 | locus YML120C, strain ndi1, hits give low values 1 | locus YML124C, strain tub3, hits give low values 0.994 | locus YMR058W, strain fet3, hits give low values 1.02 | locus YMR078C, strain ctf18, hits give low values 0.973 | locus YMR125W, strain sto1, hits give low values 1.01 | locus YMR129W, hits give low values 1 | locus YMR205C, strain PFK2, hits give low values 1.03 | locus YMR223W, strain ubp8, hits give low values 1 | locus YMR231W, strain pep5, hits give low values 1.01 | locus YMR307W, strain GAS1, hits give low values 1.09 | locus YNL067W, strain RPL9B, hits give low values 1 | locus YNL071W, strain lat1, hits give low values 1.01 | [6] 0.939 | locus YNL209W, strain ssb2, hits give low values 1.01 | locus YNL233W, strain BNI4, hits give low values 0.999 | locus YNL248C, strain rpa49, hits give low values 1 | locus YNL250W, strain rad50, hits give low values 0.978 | locus YNL271C, strain bni1, hits give low values 0.976 | locus YNL298W, strain CLA4, hits give low values 1.01 | locus YNL307C, strain MCK1, hits give low values 0.988 | locus YNL322C, strain KRE1 (second series), hits give low values 1.01 | locus YNR049C, strain mso1, hits give low values 1.01 | locus YNR052C, strain pop2, hits give low values 0.998 | locus YOL012C, strain htz1 0.862 | locus YOL147C, strain pex11, hits give low values 0.992 | locus YOR001W, strain rrp6, hits give low values 0.98 | locus YOR061W, strain CKA2, hits give low values 0.994 | locus YOR069W, strain VPS5, hits give low values 0.99 | locus YOR070C, strain gyp1, hits give low values 1.01 | locus YOR080W, strain dia2, hits give low values 1.01 | locus YOR083W, strain WHI5, hits give low values 1.03 | locus YOR106W, strain vam3, hits give low values 1.02 | locus YOR136W, strain idh2, hits give low values 0.979 | locus YOR144C, strain elg1, hits give low values 0.997 | locus YOR184W, strain ser1, hits give low values 0.98 | [7] 0.995 | locus YOR265W, strain rbl2, hits give low values 1.02 | locus YOR270C, strain vph1, hits give low values 1.04 | locus YOR290C, strain snf2, hits give low values 1 | locus YOR316C, strain cot1, hits give low values 0.999 | locus YPL051W, strain arl3, hits give low values 1.02 | locus YPL078C, strain atp4, hits give low values 1.01 | locus YPL106C, strain sse1, hits give low values 1 | locus YPL240C, strain hsp82, hits give low values 1 | [8] 0.972 | locus YPR119W, strain clb2, hits give low values 0.993 | locus YPR141C, strain kar3, hits give low values 0.984 | locus YPR163C, strain tif3, hits give low values 1 | locus YPR167C, strain met16, hits give low values 1.01 | strain wtn01, hits give low values 0.946
active: locus YKL068W, hits give low values 1.09 [resistant]
